The results in this text go back to PubChem BioAssay (EPA / NIEHS).

Assay [1] deals with Retinoic acid receptor alpha (Homo sapiens) (UniProt P10276). The assay is described as follows: ATG_DR5_RAR_CIS: Attagene CIS-FACTORIAL HepG2 Assay for human Retinoic Acid Receptor Alpha (RARE), DR5 submotif (AID 2282934; active = hit-call score of the fitted dose curve at least 0.9, where 1 is the maximum; inactive = score below 0.9). Particulars: HepG2 Attagene cis-factorial RARE DR5 reporter, mRNA; actives raise or lower the signal. The method, boiled down:
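HepG2 cells transiently transfected with multiplexed reporter units; DR5 cis-element drives reporter through endogenous transcription factors. After 24 h dosing, reporter mRNA quantified by RT-PCR, fluorescent labeling, HpaI digestion and capillary electrophoresis; bidirectional fitting versus DMSO.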

The nature of assay [2]: ATG_M_19_CIS: Attagene CIS-FACTORIAL HepG2 Assay for M19 Transcription Factor (Internal Marker) (AID 2282939; active = hit-call score of the fitted dose curve at least 0.9, where 1 is the maximum; inactive = score below 0.9). Particulars: HepG2 Attagene CIS-FACTORIAL M19 internal marker reporter; actives raise or lower the signal. The method, boiled down: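 Signals come from fluorescence of labelled reporter-specific PCR fragments resolved by capillary electrophoresis, following 24 h treatment of HepG2 cells transfected with cis-promoter reporter units; activity was fitted in both directions relative to DMSO.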

The nature of assay [3]: ATG_GRE_CIS: Attagene CIS-FACTORIAL HepG2 Assay for human Glucocorticoid Response Elements (GRE) (AID 2282947; active = hit-call score of the fitted dose curve at least 0.9, where 1 is the maximum; inactive = score below 0.9). The note with it: HepG2 GRE cis-reporter, Attagene multiplex mRNA; actives raise or lower the signal. The method, boiled down:
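Fluorescence intensity of reporter-specific cDNA fragments, separated by capillary electrophoresis, provides the signal. Constructs carry cis-regulating promoters in transiently transfected HepG2 liver cells; 24 h incubation; fitting is bidirectional against DMSO.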

Assay [4] addresses Hepatocyte nuclear factor 6 (Homo sapiens) (UniProt Q9UBC0). The assay is described as follows: ATG_HNF6_CIS: Attagene CIS-FACTORIAL HepG2 Assay for human Hepatocyte Nuclear Factor 6 (HNF6) (AID 2282952; active = hit-call score of the fitted dose curve at least 0.9, where 1 is the maximum; inactive = score below 0.9). Particulars: HepG2 Attagene cis-factorial HNF6 reporter transcription; actives raise or lower the signal. The method, boiled down:
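Endogenous transcription factor activity in human HepG2 liver cells was captured through cis-regulated reporter constructs. After 24 h treatment, reporter mRNA was measured by RT-PCR with capillary electrophoresis, and activity was fitted in both directions relative to DMSO.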

Assay [5] in a line: ATG_TGFb_CIS: Attagene CIS-FACTORIAL HepG2 Assay for human Transforming Growth Factor (TGF) (AID 2282967; active = hit-call score of the fitted dose curve at least 0.9, where 1 is the maximum; inactive = score below 0.9). The note with it: HepG2 Attagene CIS TGFb reporter, mRNA transcription; actives raise or lower the signal. The method, boiled down: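 Bidirectional fitting relative to DMSO gave the endpoint. Underlying data: reporter mRNA from HepG2 cells carrying transiently transfected cis-regulated reporter constructs, harvested 24 h after dosing and analyzed by RT-PCR and capillary electrophoresis.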

Assay [6] has as its target X-box-binding protein 1 (Homo sapiens) (UniProt P17861). The assay is described as follows: ATG_Xbp1_CIS: Attagene CIS-FACTORIAL HepG2 Assay for human X-box Binding Protein 1 (XBP1) (AID 2282972; active = hit-call score of the fitted dose curve at least 0.9, where 1 is the maximum; inactive = score below 0.9). Particulars: HepG2 XBP1 cis-element reporter, Attagene multiplex; actives raise or lower the signal. The method, boiled down: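 Read-out: fluorescent reporter mRNA fragments resolved by capillary electrophoresis after RT-PCR. Human HepG2 liver cells carried transfected cis-promoter reporter units and were exposed to chemicals for 24 hours. Gain or loss of signal fitted relative to DMSO baseline.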

Assay [7] can be described thus: ATG_M_32_TRANS: Attagene TRANS-FACTORIAL HepG2 Assay for M32 Transcription Factor (Internal Marker) (AID 2282984).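 Note: transcript level of a background control reporter unit measured by RT-PCR and capillary electrophoresis.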 Particulars: HepG2 Attagene TRANS M32 internal marker reporter. The method, boiled down: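 Internal-marker readout from a multiplexed transcription reporter panel. HepG2 cells were transfected with GAL4-UAS reporter units, treated 24 hours, and reporter transcript levels determined by fluorescence after RT-PCR and capillary separation.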

Assay [8] has as its target Retinoic acid receptor RXR-alpha (Homo sapiens) (UniProt P19793). Kind of assay: ATG_RXRa_TRANS: Attagene TRANS-FACTORIAL HepG2 Assay for human Retinoid X Receptor alpha (RXRa) (AID 2283012). The method, boiled down: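 Measures exogenous chimeric NR-GAL4 activity in transfected HepG2 liver cells after 24 h of dosing. Induced reporter mRNA was detected by RT-PCR with capillary electrophoresis, and gain of signal was analysed against DMSO.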

The target of assay [9] is human Retinoid X Receptor beta (RXRb), RXRB (gene 6257) (UniProt P28702). The assay is described as follows: ATG_RXRb_TRANS: Attagene TRANS-FACTORIAL HepG2 Assay for human Retinoid X Receptor beta (RXRb) (AID 2283013). The method, boiled down: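 Chimeric receptor-Gal4 activity was assessed in transiently transfected human HepG2 cells after 24 h exposure. Transcripts from GAL4-UAS reporters were quantified by fluorescent RT-PCR and capillary electrophoresis, with DMSO as negative control and baseline.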

The nature of assay [10]: TOX21_p53_BLA_p2_viability: Viability Assessment in the Tox21 HCT-116 p53 Agonism Beta-lactamase Assay, Phase 2 (AID 2283591).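 Note: compound exposure lasted 16 h at 37 °C; actives lower the ATP signal meaning cytotoxicity.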 The method, boiled down: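 HCT116 p53-bla cells, 4000/well, dosed after 5 h plating (217-fold dilution of DMSO stocks) and incubated 16 h at 37C. Viability taken as cellular ATP by CellTiter-Glo luminescence after 30 min RT; signal loss marks cytotoxicity.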

Assay [11] deals with Cellular tumor antigen p53 (Homo sapiens) (UniProt P04637). The assay is described as follows: TOX21_p53_BLA_p3_ratio: Tox21 HCT-116 p53 Agonism Beta-lactamase Assay, Ratio, Phase 3 (AID 2283596). The method, boiled down: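 Cells were seeded at 4000/well, rested 5 h at 37C, then dosed with DMSO compound solutions (217-fold dilution) for 16 h. CCF4-AM substrate was loaded for 2 h at room temperature, and the 460/530 nm emission ratio was fitted for gain of signal versus DMSO.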

Assay [12] in a line: TOX21_p53_BLA_p5_viability: Viability Assessment in the Tox21 HCT-116 p53 Agonism Beta-lactamase Assay, Phase 5 (AID 2283600). The method, boiled down: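 Viability is taken from cellular ATP content, measured by luciferase luminescence in the same wells after the beta-lactamase ratio read. Cells are seeded at 4000 per well and exposed to DMSO-dissolved compounds, diluted 217-fold, for 16 h.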

Assay [13] in a line: ATG_M_06_TRANS: Attagene TRANS-FACTORIAL HepG2 Assay for M06 Transcription Factor (Internal Marker) (AID 2282983). Particulars: HepG2 Attagene TRANS M06 internal marker reporter. The method, boiled down:
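Human liver HepG2 cells bearing transiently transfected chimeric NR-GAL4 reporter units were treated with chemicals for 24 h. Total RNA was reverse-transcribed, reporter sequences amplified and labelled, then quantified by capillary electrophoresis. Activity was fitted upward relative to DMSO.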

Assay [14] deals with Cellular tumor antigen p53 (Homo sapiens) (UniProt P04637). Kind of assay: TOX21_p53_BLA_p2_ratio: Tox21 HCT-116 p53 Agonism Beta-lactamase Assay, Ratio, Phase 2 (AID 2283592). The method, boiled down:
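Cleaved-to-uncleaved substrate ratio (460 vs 530 nm) measured in HCT116 cells with an inducible beta-lactamase reporter linked to p53 activity. Compounds incubated 16 h at 37C before 2 h room-temperature CCF4-AM loading.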

Assay [15] has the same target. Kind of assay: TOX21_p53_BLA_p5_ratio: Tox21 HCT-116 p53 Agonism Beta-lactamase Assay, Ratio, Phase 5 (AID 2283599). The method, boiled down:
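HCT-116 p53-bla cells (4000/well) plated 5 h, dosed with compound (217-fold DMSO dilution) for 16 h at 37 C; CCF4-AM substrate 2 h at room temperature. Activity is the 460/530 nm emission ratio (405 nm excitation), fitted in gain-of-signal direction versus DMSO.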

For assay [16] the target is unchanged. Kind of assay: TOX21_p53_BLA_p4_ratio: Tox21 HCT-116 p53 Agonism Beta-lactamase Assay, Ratio, Phase 4 (AID 2283601). The method, boiled down:
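HCT-116 p53 beta-lactamase reporter cells (4000/well) preincubated 5 h, then compound (217-fold dilution of DMSO stock) for 16 h at 37C. CCF4-AM substrate added 2 h at room temperature; 460/530 nm emission ratio fitted upward versus DMSO.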

The nature of assay [17]: ATG_MRE_CIS: Attagene CIS-FACTORIAL HepG2 Assay for human Metal Responsive Element (MRE) (AID 2282954; active = hit-call score of the fitted dose curve at least 0.9, where 1 is the maximum; inactive = score below 0.9). The note with it: HepG2 MRE cis-reporter transcription, Attagene multiplex; actives raise or lower the signal. The method, boiled down:
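Measured here is mRNA induction from an MRE cis-element reporter in HepG2 after 24 h, quantified by fluorescence of labelled RT-PCR products on capillary electrophoresis; gain- and loss-of-signal fits use DMSO as baseline.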

Assay [18] is described as follows: ATG_PBREM_CIS: Attagene CIS-FACTORIAL HepG2 Assay for human Phenobarbital-responsive Enhancer Module (PBREM) (AID 2282955; active = hit-call score of the fitted dose curve at least 0.9, where 1 is the maximum; inactive = score below 0.9). Particulars: HepG2 PBREM cis-reporter, Attagene multiplexed transcription; actives raise or lower the signal. The method, boiled down: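 Endogenous transcription factor activity was read from reporter transcripts in transiently transfected human HepG2 liver cells after 24 h dosing. RT-PCR products were fluorescently labelled, HpaI-cut and sized by capillary electrophoresis; activity fitted bidirectionally against DMSO baseline.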

Assay [19] addresses Hepatocyte nuclear factor 4-alpha (Homo sapiens) (UniProt P41235). The assay is described as follows: ATG_HNF4a_TRANS: Attagene TRANS-FACTORIAL HepG2 Assay for human Hepatocyte Nuclear Factor 4 alpha (HNF4a) (AID 2282982). Particulars: HepG2 HNF4a transactivation reporter, mRNA readout. The method, boiled down:
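Endpoint reflects transcriptional activation of a GAL4-UAS reporter by an HNF4a-GAL4 chimera in transfected HepG2 cells, 24 h post-dosing. Fluorescence from RT-PCR products separated by capillary electrophoresis; DMSO baseline.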

Assay [20] can be described thus: ATG_NF_kB_CIS: Attagene CIS-FACTORIAL HepG2 Assay for human Nuclear Factor Kappa B (NF-kB) (AID 2282991; active = hit-call score of the fitted dose curve at least 0.9, where 1 is the maximum; inactive = score below 0.9). Particulars: HepG2 Attagene cis-factorial NF-kB reporter mRNA; actives raise or lower the signal. The method, boiled down: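 Readout is reporter transcript level, gain or loss versus DMSO, measured 24 h post-dose via RT-PCR, fluorescent labelling and capillary electrophoresis. Human HepG2 liver cells carried transiently transfected CIS reporter constructs reflecting endogenous factors.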

Results filed as inconclusive are left out. Active and inactive are the calls of the source. Rule for the calls, unless noted: active = hit-call score of the fitted dose curve at least 0.9, where 1 is the maximum; inconclusive = response in the unintended direction; inactive = score below 0.9.

human Retinoid X Receptor beta (RXRb), RXRB (gene 6257), sequence (P28702 whole entry, looked up, the tested form may be a part): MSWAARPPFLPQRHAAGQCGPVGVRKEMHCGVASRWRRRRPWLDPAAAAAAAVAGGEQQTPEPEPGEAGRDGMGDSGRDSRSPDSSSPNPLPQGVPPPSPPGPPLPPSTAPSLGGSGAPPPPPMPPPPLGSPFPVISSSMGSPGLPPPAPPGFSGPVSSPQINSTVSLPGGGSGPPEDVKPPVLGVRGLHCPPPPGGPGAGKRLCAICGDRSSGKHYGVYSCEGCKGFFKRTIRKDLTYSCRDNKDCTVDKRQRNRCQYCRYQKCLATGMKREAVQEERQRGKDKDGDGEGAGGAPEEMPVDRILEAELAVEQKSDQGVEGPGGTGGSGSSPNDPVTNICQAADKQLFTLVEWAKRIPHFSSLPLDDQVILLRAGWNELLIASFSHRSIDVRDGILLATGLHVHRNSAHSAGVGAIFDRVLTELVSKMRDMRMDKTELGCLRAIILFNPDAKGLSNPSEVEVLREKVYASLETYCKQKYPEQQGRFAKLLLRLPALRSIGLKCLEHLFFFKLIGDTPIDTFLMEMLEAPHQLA
Hepatocyte nuclear factor 4-alpha (Homo sapiens), sequence (P41235 whole entry, looked up, the tested form may be a part): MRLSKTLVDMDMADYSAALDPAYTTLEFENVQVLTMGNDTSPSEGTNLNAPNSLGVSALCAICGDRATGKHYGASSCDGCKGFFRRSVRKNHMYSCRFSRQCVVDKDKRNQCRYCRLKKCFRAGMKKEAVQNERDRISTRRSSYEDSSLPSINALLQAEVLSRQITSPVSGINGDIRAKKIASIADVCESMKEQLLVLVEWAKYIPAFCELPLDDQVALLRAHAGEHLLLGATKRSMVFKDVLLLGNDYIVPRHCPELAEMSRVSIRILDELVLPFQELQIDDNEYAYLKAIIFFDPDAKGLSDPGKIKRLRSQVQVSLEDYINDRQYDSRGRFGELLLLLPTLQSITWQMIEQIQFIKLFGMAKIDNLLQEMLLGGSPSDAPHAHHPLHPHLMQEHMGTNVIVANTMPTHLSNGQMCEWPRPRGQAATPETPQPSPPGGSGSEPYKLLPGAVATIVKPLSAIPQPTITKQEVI
Hepatocyte nuclear factor 6 (Homo sapiens), sequence (Q9UBC0 whole entry, looked up): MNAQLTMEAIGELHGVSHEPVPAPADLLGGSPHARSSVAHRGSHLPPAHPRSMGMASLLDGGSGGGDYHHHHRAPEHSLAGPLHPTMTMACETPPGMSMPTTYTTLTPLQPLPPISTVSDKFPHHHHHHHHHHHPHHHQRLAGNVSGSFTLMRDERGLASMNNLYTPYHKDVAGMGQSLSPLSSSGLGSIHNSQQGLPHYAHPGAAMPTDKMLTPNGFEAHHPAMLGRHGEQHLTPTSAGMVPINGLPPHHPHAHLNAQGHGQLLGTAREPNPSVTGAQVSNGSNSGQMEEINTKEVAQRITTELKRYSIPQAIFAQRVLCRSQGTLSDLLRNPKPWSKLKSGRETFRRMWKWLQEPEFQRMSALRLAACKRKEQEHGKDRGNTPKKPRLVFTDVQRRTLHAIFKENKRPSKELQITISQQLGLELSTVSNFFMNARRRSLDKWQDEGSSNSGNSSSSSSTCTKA
Retinoic acid receptor RXR-alpha (Homo sapiens), sequence (P19793 whole entry, looked up, the tested form may be a part): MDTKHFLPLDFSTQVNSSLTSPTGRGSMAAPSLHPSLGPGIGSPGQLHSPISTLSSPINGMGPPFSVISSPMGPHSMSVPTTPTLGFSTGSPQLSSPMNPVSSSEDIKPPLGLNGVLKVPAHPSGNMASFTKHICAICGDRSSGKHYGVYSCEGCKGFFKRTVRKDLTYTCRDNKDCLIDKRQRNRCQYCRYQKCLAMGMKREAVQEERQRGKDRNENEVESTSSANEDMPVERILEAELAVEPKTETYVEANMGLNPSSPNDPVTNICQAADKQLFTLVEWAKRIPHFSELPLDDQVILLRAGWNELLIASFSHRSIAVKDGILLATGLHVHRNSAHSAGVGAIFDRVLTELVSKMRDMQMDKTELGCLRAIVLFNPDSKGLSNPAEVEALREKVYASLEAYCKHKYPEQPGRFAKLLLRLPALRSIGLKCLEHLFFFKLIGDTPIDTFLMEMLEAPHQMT
Retinoic acid receptor alpha (Homo sapiens), sequence (P10276 whole entry, looked up): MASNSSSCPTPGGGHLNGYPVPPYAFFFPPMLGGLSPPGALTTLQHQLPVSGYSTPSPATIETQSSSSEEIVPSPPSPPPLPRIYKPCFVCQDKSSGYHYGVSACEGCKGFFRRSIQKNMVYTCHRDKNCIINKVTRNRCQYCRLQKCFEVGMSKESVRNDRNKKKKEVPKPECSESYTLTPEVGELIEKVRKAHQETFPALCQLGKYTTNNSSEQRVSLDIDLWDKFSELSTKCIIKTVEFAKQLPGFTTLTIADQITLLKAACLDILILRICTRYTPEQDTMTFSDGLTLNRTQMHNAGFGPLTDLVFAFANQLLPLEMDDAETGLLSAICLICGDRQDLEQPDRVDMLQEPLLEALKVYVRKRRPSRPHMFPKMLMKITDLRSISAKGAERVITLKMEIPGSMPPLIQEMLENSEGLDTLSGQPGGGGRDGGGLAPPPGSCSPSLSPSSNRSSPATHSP
X-box-binding protein 1 (Homo sapiens), sequence (P17861 whole entry, looked up, the tested form may be a part): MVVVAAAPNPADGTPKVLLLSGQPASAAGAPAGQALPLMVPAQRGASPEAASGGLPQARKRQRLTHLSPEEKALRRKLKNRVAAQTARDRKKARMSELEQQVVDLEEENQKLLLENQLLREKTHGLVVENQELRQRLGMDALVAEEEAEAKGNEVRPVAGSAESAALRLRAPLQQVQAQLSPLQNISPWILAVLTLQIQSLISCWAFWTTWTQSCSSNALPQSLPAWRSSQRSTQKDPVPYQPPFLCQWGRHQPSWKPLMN
Cellular tumor antigen p53 (Homo sapiens), sequence (P04637 whole entry, looked up): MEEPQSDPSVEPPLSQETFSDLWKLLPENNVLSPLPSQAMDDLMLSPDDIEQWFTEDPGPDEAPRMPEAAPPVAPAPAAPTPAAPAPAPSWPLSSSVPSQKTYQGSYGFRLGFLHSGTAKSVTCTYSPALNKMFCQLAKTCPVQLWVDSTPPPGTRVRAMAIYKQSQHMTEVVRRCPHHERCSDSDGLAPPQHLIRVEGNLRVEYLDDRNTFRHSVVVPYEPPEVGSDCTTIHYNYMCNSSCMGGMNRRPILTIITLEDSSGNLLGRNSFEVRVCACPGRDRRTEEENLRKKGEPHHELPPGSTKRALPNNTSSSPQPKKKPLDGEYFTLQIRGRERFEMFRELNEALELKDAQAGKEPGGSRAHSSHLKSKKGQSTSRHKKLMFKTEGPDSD

For the molecule `CN(C)Cc1cc(C(C)(C)C)c(O)c(C(C)(C)C)c1`, the result in assay [1], in assay [2], in assay [3], in [4], in assay [5] and in assay [6] was inactive. Also, the call in assay [7], in assay [10], in [11] and in assay [12] was inactive. The values for the AC50 in assay [8] and in assay [9] were 22.9 µM (active) and 1.67 µM (active), respectively.
Take `NC(N)=Nc1nc(CSCCC(N)=NS(N)(=O)=O)cs1`: the outcome in assay [1], in assay [3], in assay [4], in assay [6], in assay [13] and in assay [7] was inactive. In addition, the call in [9], in assay [10], in assay [14], in assay [11], in assay [15] and in assay [12] was inactive. The result in assay [16] was inactive.
On to `O=C(O)c1nc(Cl)c(Cl)c(Cl)c1Cl`, for which the molecule was classed as inactive in [1], in [2], in [3], in [4], in assay [17] and in [18]. Besides, the result in [5], in assay [19], in assay [13] and in assay [7] was inactive.
Turning to `CNC[C@H](O)[C@@H](O)[C@H](O)[C@H](O)CO`, the molecule was classed as inactive in assay [1], in [2], in assay [4], in [17], in [18] and in assay [6]. Besides, the molecule was classed as inactive in assay [13], in assay [7], in assay [20], in assay [10], in assay [14] and in assay [11]. Besides, the result in assay [15], in assay [12] and in [16] was inactive.
`CCCCCCC1CCC(=O)O1` (stereo unspecified): the molecule was called inactive in assay [1], in [2], in assay [18], in assay [5], in assay [6] and in assay [19]. The outcome in assay [7], in [8], in [9], in assay [10], in [14] and in assay [11] was inactive. Besides, in assay [15], the outcome was inactive.
For the molecule `C=CC(C)(CCC=C(C)C)OC(=O)c1ccccc1` (stereo unspecified), the molecule was classed as inactive in assay [1], in assay [2], in assay [3], in [5], in assay [6] and in [13]. Besides, the call in assay [7], in assay [20], in assay [8], in [10], in assay [14] and in assay [11] was inactive. In addition, the result in [15], in assay [12] and in assay [16] was inactive. Also, in assay [17], the concentration at half-maximal activity (AC50) is 177 µM (active).
On to `O=C(c1ccccc1)c1ccccc1O`, for which the molecule was called inactive in assay [1], in assay [2], in [3], in [17], in [18] and in assay [5]. Further, the call in [13], in [7], in assay [20] and in [8] was inactive. The half-maximal activity concentration (AC50) in assay [4] is 148 µM (active); in assay [9] it was 75.9 µM (active).
Regarding `Clc1ccc(Sc2cc(Cl)c(Cl)cc2Cl)cc1`, the call in assay [1], in assay [2], in assay [3], in assay [4], in assay [17] and in [18] was inactive. In addition, the outcome in [5], in [6], in assay [19], in assay [13], in assay [8] and in assay [14] was inactive. Moreover, the outcome in [11], in [12] and in assay [16] was inactive. Also, the AC50 in assay [9] was 7.54 µM (active).
Take `CCC(=O)OCc1ccc(OC)cc1`: the call in assay [1], in assay [2], in [3], in assay [4], in [18] and in assay [6] was inactive. In addition, the outcome in [19], in assay [7], in [20], in assay [8], in assay [9] and in assay [10] was inactive. The outcome in assay [14], in [11], in [15] and in [16] was inactive.
For the molecule `CCCCCCCC#N`, the result in assay [1], in assay [2], in assay [3], in [17], in [5] and in assay [19] was inactive. The call in assay [20] and in [8] was inactive.

One may read the AC50 as the midpoint of the concentration-response curve, whichever way the signal moves.
